From article PMC11006913 come the findings set out here.

Assay in all cases: PBM; 200 nM protein, PBS
What all share (conditions): dsDNA, one strand shown

One experiment concerns the target T1, VENTX (Homo sapiens, UniProt O95231 78-163, R121Q).
T1 sequence: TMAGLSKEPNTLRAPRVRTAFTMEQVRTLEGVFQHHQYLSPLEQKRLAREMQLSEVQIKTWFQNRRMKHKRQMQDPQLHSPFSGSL

Experiment [1] addresses HOXA4 (Homo sapiens, UniProt Q00056 201-287, W262R).
For experiment [2], the target named is HOXA7 (Homo sapiens, UniProt P31268 116-202).
The target of experiment [3] is ALX4 (Homo sapiens, UniProt Q9H161 200-286).
The target of experiment [4] is PRRX1 (Homo sapiens, UniProt P54821 80-166, F113S).
Experiment [5] has as its target HOXB6 (Homo sapiens, UniProt P17509 132-218, K202E).
Experiment [6] concerns the target ALX4 (Homo sapiens, UniProt Q9H161 200-286, Q225E).
Experiment [7] concerns the target HOXA2 (Homo sapiens, UniProt O43364 129-215, R185T).
The target in experiment [8] is MSX2 (Homo sapiens, UniProt P35548 130-214, R199I).
Experiment [9] deals with HOXA2 (Homo sapiens, UniProt O43364 129-215, R185K).
Experiment [10] has as its target HOXA4 (Homo sapiens, UniProt Q00056 201-287).
Experiment [11] concerns the target MSX2 (Homo sapiens, UniProt P35548 130-214).
Experiment [12] has as its target MSX2 (Homo sapiens, UniProt P35548 130-214, F161Y).
Experiment [13] has as its target VAX1 (Homo sapiens, UniProt Q5SQQ9 86-172, T142I).
Experiment [14] concerns the target HOXA7 (Homo sapiens, UniProt P31268 116-202, W177C).
In the next experiment the target is ALX1 (Homo sapiens, UniProt Q15699 118-204).
Experiment [15] addresses HOXA4 (Homo sapiens, UniProt Q00056 201-287, W262F).
Experiment [16] deals with PRRX1 (Homo sapiens, UniProt P54821 80-166).
Experiment [17] concerns the target VAX1 (Homo sapiens, UniProt Q5SQQ9 86-172, K157R).
The target of experiment [18] is HOXB6 (Homo sapiens, UniProt P17509 132-218).
HOXB6 (Homo sapiens, UniProt P17509 132-218), sequence (P17509 132-218): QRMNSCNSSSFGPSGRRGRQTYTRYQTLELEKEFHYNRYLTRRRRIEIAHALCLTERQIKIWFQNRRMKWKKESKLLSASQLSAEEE

HOXA2 (Homo sapiens, UniProt O43364 129-215, R185K), sequence (O43364 129-215 R185K): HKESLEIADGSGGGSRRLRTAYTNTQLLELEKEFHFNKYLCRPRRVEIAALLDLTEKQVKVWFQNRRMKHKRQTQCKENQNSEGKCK
PRRX1 (Homo sapiens, UniProt P54821 80-166, F113S), sequence (P54821 80-166 F113S): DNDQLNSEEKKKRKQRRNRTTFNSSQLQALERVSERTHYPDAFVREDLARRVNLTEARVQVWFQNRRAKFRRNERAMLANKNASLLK
HOXA4 (Homo sapiens, UniProt Q00056 201-287, W262F), sequence (Q00056 201-287 W262F): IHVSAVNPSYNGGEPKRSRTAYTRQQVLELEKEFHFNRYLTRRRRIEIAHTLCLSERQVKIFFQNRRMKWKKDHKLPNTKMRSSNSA
VAX1 (Homo sapiens, UniProt Q5SQQ9 86-172, T142I), sequence (Q5SQQ9 86-172 T142I): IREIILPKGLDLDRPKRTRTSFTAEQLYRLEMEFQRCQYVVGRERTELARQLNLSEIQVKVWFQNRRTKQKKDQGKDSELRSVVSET
MSX2 (Homo sapiens, UniProt P35548 130-214, R199I), sequence (P35548 130-214 R199I): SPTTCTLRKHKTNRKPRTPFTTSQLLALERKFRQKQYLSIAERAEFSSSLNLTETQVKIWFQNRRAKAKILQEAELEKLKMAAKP
PRRX1 (Homo sapiens, UniProt P54821 80-166), sequence (P54821 80-166): as the sequence (P54821 80-166 F113S) above, with S34F counted along it
HOXA2 (Homo sapiens, UniProt O43364 129-215, R185T), sequence (O43364 129-215 R185T): as the sequence (O43364 129-215 R185K) above, with K57T counted along it
HOXA4 (Homo sapiens, UniProt Q00056 201-287, W262R), sequence (Q00056 201-287 W262R): as the sequence (Q00056 201-287 W262F) above, with F62R counted along it
MSX2 (Homo sapiens, UniProt P35548 130-214), sequence (P35548 130-214): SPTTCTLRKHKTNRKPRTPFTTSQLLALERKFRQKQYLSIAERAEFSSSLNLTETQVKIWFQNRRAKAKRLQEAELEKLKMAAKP
HOXA7 (Homo sapiens, UniProt P31268 116-202, W177C), sequence (P31268 116-202 W177C): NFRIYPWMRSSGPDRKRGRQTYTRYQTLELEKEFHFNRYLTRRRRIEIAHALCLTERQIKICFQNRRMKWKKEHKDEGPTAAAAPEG
MSX2 (Homo sapiens, UniProt P35548 130-214, F161Y), sequence (P35548 130-214 F161Y): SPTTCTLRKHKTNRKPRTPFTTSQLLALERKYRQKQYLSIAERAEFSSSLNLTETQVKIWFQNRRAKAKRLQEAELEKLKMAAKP
ALX4 (Homo sapiens, UniProt Q9H161 200-286, Q225E), sequence (Q9H161 200-286 Q225E): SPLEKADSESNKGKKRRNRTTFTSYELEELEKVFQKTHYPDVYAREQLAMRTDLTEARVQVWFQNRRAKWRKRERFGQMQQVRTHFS
HOXB6 (Homo sapiens, UniProt P17509 132-218, K202E), sequence (P17509 132-218 K202E): as the sequence (P17509 132-218) above, with K71E counted along it
ALX4 (Homo sapiens, UniProt Q9H161 200-286), sequence (Q9H161 200-286): as the sequence (Q9H161 200-286 Q225E) above, with E26Q counted along it
HOXA7 (Homo sapiens, UniProt P31268 116-202), sequence (P31268 116-202): as the sequence (P31268 116-202 W177C) above, with C62W counted along it
ALX1, sequence (Q15699 118-204): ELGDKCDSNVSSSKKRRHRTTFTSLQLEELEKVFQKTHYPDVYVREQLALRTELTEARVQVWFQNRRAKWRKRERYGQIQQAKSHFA
HOXA4 (Homo sapiens, UniProt Q00056 201-287), sequence (Q00056 201-287): as the sequence (Q00056 201-287 W262F) above, with F62W counted along it
VAX1 (Homo sapiens, UniProt Q5SQQ9 86-172, K157R), sequence (Q5SQQ9 86-172 K157R): as the sequence (Q5SQQ9 86-172 T142I) above, with I57T, K72R counted along it

Consider AATTAATT, for which the binding signal with VENTX is 12.1 upbm affinity estimate (log intensity, higher = more binding, comparable within an allelic series); with HOXA4 [1] it was 10.8 upbm affinity estimate (log intensity, higher = more binding, comparable within an allelic series); in the experiment with HOXA7 [2], 11.9 upbm affinity estimate (log intensity, higher = more binding, comparable within an allelic series); in the experiment with ALX4 [3] it was 14.7 upbm affinity estimate (log intensity, higher = more binding, comparable within an allelic series); with PRRX1 [4] it was 11.8 upbm affinity estimate (log intensity, higher = more binding, comparable within an allelic series); with HOXB6 [5], 10.2 upbm affinity estimate (log intensity, higher = more binding, comparable within an allelic series). Also, the binding signal was 14.3 upbm affinity estimate (log intensity, higher = more binding, comparable within an allelic series) with ALX4 [6]; 13.4 upbm affinity estimate (log intensity, higher = more binding, comparable within an allelic series) with HOXA2 [7]; 13.3 upbm affinity estimate (log intensity, higher = more binding, comparable within an allelic series) with MSX2 [8]; 13.5 upbm affinity estimate (log intensity, higher = more binding, comparable within an allelic series) with HOXA2 [9]; 14 upbm affinity estimate (log intensity, higher = more binding, comparable within an allelic series) with HOXA4 [10]; 14.1 upbm affinity estimate (log intensity, higher = more binding, comparable within an allelic series) in the experiment with MSX2 [11]. In addition, the binding signal is 13.8 upbm affinity estimate (log intensity, higher = more binding, comparable within an allelic series) with MSX2 [12]; 13.2 upbm affinity estimate (log intensity, higher = more binding, comparable within an allelic series) with VAX1 [13]; 8.91 upbm affinity estimate (log intensity, higher = more binding, comparable within an allelic series) with HOXA7 [14]; 13 upbm affinity estimate (log intensity, higher = more binding, comparable within an allelic series) in the experiment with ALX1; 12.2 upbm affinity estimate (log intensity, higher = more binding, comparable within an allelic series) with HOXA4 [15]; 13.6 upbm affinity estimate (log intensity, higher = more binding, comparable within an allelic series) in the experiment with PRRX1 [16]. Moreover, the binding signal in the experiment with VAX1 [17] was 13.1 upbm affinity estimate (log intensity, higher = more binding, comparable within an allelic series); with HOXB6 [18] it was 12.4 upbm affinity estimate (log intensity, higher = more binding, comparable within an allelic series).

TAATTATA: the binding signal was 11.9 upbm affinity estimate (log intensity, higher = more binding, comparable within an allelic series) with VENTX; 10.8 upbm affinity estimate (log intensity, higher = more binding, comparable within an allelic series) with HOXA4 [1]; 11.8 upbm affinity estimate (log intensity, higher = more binding, comparable within an allelic series) with HOXA7 [2]; 14.3 upbm affinity estimate (log intensity, higher = more binding, comparable within an allelic series) in the experiment with ALX4 [3]; 11.8 upbm affinity estimate (log intensity, higher = more binding, comparable within an allelic series) in the experiment with PRRX1 [4]; 10.3 upbm affinity estimate (log intensity, higher = more binding, comparable within an allelic series) with HOXB6 [5]. Moreover, the binding signal in the experiment with ALX4 [6] was 13.9 upbm affinity estimate (log intensity, higher = more binding, comparable within an allelic series); in the experiment with HOXA2 [7], 13.6 upbm affinity estimate (log intensity, higher = more binding, comparable within an allelic series); in the experiment with MSX2 [8], 13 upbm affinity estimate (log intensity, higher = more binding, comparable within an allelic series); with HOXA2 [9] it was 13.7 upbm affinity estimate (log intensity, higher = more binding, comparable within an allelic series); with HOXA4 [10], 14.2 upbm affinity estimate (log intensity, higher = more binding, comparable within an allelic series); in the experiment with MSX2 [11], 14 upbm affinity estimate (log intensity, higher = more binding, comparable within an allelic series). Further, the binding signal was 13.6 upbm affinity estimate (log intensity, higher = more binding, comparable within an allelic series) in the experiment with MSX2 [12]; 13.4 upbm affinity estimate (log intensity, higher = more binding, comparable within an allelic series) in the experiment with VAX1 [13]; 9 upbm affinity estimate (log intensity, higher = more binding, comparable within an allelic series) with HOXA7 [14]; 12.7 upbm affinity estimate (log intensity, higher = more binding, comparable within an allelic series) in the experiment with ALX1; 12.1 upbm affinity estimate (log intensity, higher = more binding, comparable within an allelic series) in the experiment with HOXA4 [15]; 13.6 upbm affinity estimate (log intensity, higher = more binding, comparable within an allelic series) with PRRX1 [16]. Also, the binding signal with VAX1 [17] was 13.4 upbm affinity estimate (log intensity, higher = more binding, comparable within an allelic series); in the experiment with HOXB6 [18], 12.3 upbm affinity estimate (log intensity, higher = more binding, comparable within an allelic series).

Regarding CTTAATTA, the binding signal with VENTX is 12.5 upbm affinity estimate (log intensity, higher = more binding, comparable within an allelic series); with HOXA4 [1] it was 11 upbm affinity estimate (log intensity, higher = more binding, comparable within an allelic series); in the experiment with HOXA7 [2], 12.1 upbm affinity estimate (log intensity, higher = more binding, comparable within an allelic series); in the experiment with ALX4 [3] it was 14.5 upbm affinity estimate (log intensity, higher = more binding, comparable within an allelic series); in the experiment with PRRX1 [4], 12 upbm affinity estimate (log intensity, higher = more binding, comparable within an allelic series); with HOXB6 [5], 10.3 upbm affinity estimate (log intensity, higher = more binding, comparable within an allelic series). The binding signal in the experiment with ALX4 [6] is 14.3 upbm affinity estimate (log intensity, higher = more binding, comparable within an allelic series); with HOXA2 [7], 13.8 upbm affinity estimate (log intensity, higher = more binding, comparable within an allelic series); with MSX2 [8], 13.1 upbm affinity estimate (log intensity, higher = more binding, comparable within an allelic series); in the experiment with HOXA2 [9], 13.8 upbm affinity estimate (log intensity, higher = more binding, comparable within an allelic series); with HOXA4 [10] it was 14.3 upbm affinity estimate (log intensity, higher = more binding, comparable within an allelic series); with MSX2 [11], 14 upbm affinity estimate (log intensity, higher = more binding, comparable within an allelic series). In addition, the binding signal was 13.6 upbm affinity estimate (log intensity, higher = more binding, comparable within an allelic series) with MSX2 [12]; 13.9 upbm affinity estimate (log intensity, higher = more binding, comparable within an allelic series) in the experiment with VAX1 [13]; 8.96 upbm affinity estimate (log intensity, higher = more binding, comparable within an allelic series) in the experiment with HOXA7 [14]; 12.9 upbm affinity estimate (log intensity, higher = more binding, comparable within an allelic series) with ALX1; 13 upbm affinity estimate (log intensity, higher = more binding, comparable within an allelic series) in the experiment with HOXA4 [15]; 13.6 upbm affinity estimate (log intensity, higher = more binding, comparable within an allelic series) with PRRX1 [16]. Also, the binding signal is 13.8 upbm affinity estimate (log intensity, higher = more binding, comparable within an allelic series) in the experiment with VAX1 [17] and 12.5 upbm affinity estimate (log intensity, higher = more binding, comparable within an allelic series) in the experiment with HOXB6 [18].

On to ATTAATTA, for which the binding signal with VENTX is 12.8 upbm affinity estimate (log intensity, higher = more binding, comparable within an allelic series); with HOXA4 [1], 11.1 upbm affinity estimate (log intensity, higher = more binding, comparable within an allelic series); with HOXA7 [2] it was 12.6 upbm affinity estimate (log intensity, higher = more binding, comparable within an allelic series); with ALX4 [3], 14.7 upbm affinity estimate (log intensity, higher = more binding, comparable within an allelic series); with PRRX1 [4] it was 12.2 upbm affinity estimate (log intensity, higher = more binding, comparable within an allelic series); in the experiment with HOXB6 [5] it was 10.4 upbm affinity estimate (log intensity, higher = more binding, comparable within an allelic series). Further, the binding signal with ALX4 [6] was 14.6 upbm affinity estimate (log intensity, higher = more binding, comparable within an allelic series); in the experiment with HOXA2 [7] it was 14 upbm affinity estimate (log intensity, higher = more binding, comparable within an allelic series); in the experiment with MSX2 [8], 13.4 upbm affinity estimate (log intensity, higher = more binding, comparable within an allelic series); in the experiment with HOXA2 [9], 14 upbm affinity estimate (log intensity, higher = more binding, comparable within an allelic series); in the experiment with HOXA4 [10] it was 14.4 upbm affinity estimate (log intensity, higher = more binding, comparable within an allelic series); in the experiment with MSX2 [11], 14.2 upbm affinity estimate (log intensity, higher = more binding, comparable within an allelic series). The binding signal with MSX2 [12] was 13.8 upbm affinity estimate (log intensity, higher = more binding, comparable within an allelic series); with VAX1 [13], 13.9 upbm affinity estimate (log intensity, higher = more binding, comparable within an allelic series); with HOXA7 [14] it was 9.01 upbm affinity estimate (log intensity, higher = more binding, comparable within an allelic series); in the experiment with ALX1, 13.2 upbm affinity estimate (log intensity, higher = more binding, comparable within an allelic series); with HOXA4 [15], 13.1 upbm affinity estimate (log intensity, higher = more binding, comparable within an allelic series); in the experiment with PRRX1 [16], 13.8 upbm affinity estimate (log intensity, higher = more binding, comparable within an allelic series). Moreover, the binding signal is 13.8 upbm affinity estimate (log intensity, higher = more binding, comparable within an allelic series) with VAX1 [17] and 12.8 upbm affinity estimate (log intensity, higher = more binding, comparable within an allelic series) with HOXB6 [18].
